Results taken from PubChem BioAssay (NCI).
Compounds without any hit were thinned out: in the full panel of roughly 79,000, 15% have a hit. The source made the active and inactive calls. Rule as the data show it: active = growth inhibition above about 70%; inactive = the rest.

Key:
[1] = NCI Yeast Anticancer Drug Screen. Data for the rad50 strain (AID 155);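 also: 0% = growth of vehicle-only cultures of the same strain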; conditions: S. cerevisiae rad50 strain growth inhibition, hits give high values
Outline: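 Inhibition values express reduced yeast growth in compound-treated cultures relative to vehicle-treated controls.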

[2] = NCI Yeast Anticancer Drug Screen. Data for the mec2-1 strain (AID 157); conditions: S. cerevisiae mec2-1 strain, hits give high values
Outline: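 Using mec2-1 yeast: add compound, measure growth, express inhibition versus vehicle-treated cultures.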

[3] = NCI Yeast Anticancer Drug Screen. Data for the sgs1 mgt1 strain (AID 161);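 also: 0% = growth of cultures given vehicle only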; conditions: S. cerevisiae sgs1 mgt1 strain, hits give high values
Outline: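 Compounds are added to genetically altered yeast, and growth is compared with cultures given vehicle alone to give percent inhibition.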

[4] = NCI Yeast Anticancer Drug Screen. Data for the cln2 rad14 strain (AID 165);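 also: 0% = growth equal to vehicle treated cultures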; conditions: S. cerevisiae cln2 rad14 strain, hits give high values
Outline: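 Yeast strain cln2 rad14, bearing defects in cell cycle control and DNA repair, serves as the test system; values reflect growth inhibition compared with vehicle.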

[5] = NCI Yeast Anticancer Drug Screen. Data for the bub3 strain (AID 167); conditions: S. cerevisiae bub3 mutant strain, hits give high values
Outline: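 Steps: expose the mutant yeast strain to compound; grow alongside vehicle-treated cultures; measure growth; express inhibition against the vehicle cultures.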

[6] = NCI Yeast Anticancer Drug Screen. Data for the mlh1 rad18 strain (AID 175); conditions: S. cerevisiae mlh1 rad18 strain growth inhibition, hits give high values
Outline: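 Steps: expose repair-defective yeast to compound; measure growth; express inhibition against vehicle-treated controls.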

[7] = at 5.0 µM (retest, dose inferred, filed as 0.5)
[8] = at 50.0 µM (retest, dose inferred, filed as 5.0)

Measured: growth inhibition

OCC(O)C(OC1OC(CO)C(O)C(O)C1O)C(O)C(/C=N/Nc1ccc(Br)cc1)=N/Nc1ccc(Br)cc1 (stereo not given)
inactive: [1]; [7] -3% | [2]; [7] -11% | [3]; [7] 2% | [4]; [7] -41% | [5]; [7] 23% | [6]; [7] 13%
active: [1]; [8] 98% | [1]; at 50.0 µM 99.3% | [2]; [8] 98% | [2]; at 50.0 µM 98.5% | [3]; [8] 99% | [3]; at 50.0 µM 98.5% | [4]; [8] 99% | [4]; at 50.0 µM 98.9% | [5]; [8] 99% | [5]; at 50.0 µM 97.9% | [6]; [8] 98% | [6]; at 50.0 µM 98.5%

N#Cc1snc2sc(=O)sc12
active: [1]; [7] 99% | [1]; [8] 100% | [1]; at 50.0 µM 99.5% | [2]; [7] 100% | [2]; [8] 99% | [2]; at 50.0 µM 99.7% | [3]; [7] 100% | [3]; [8] 100% | [3]; at 50.0 µM 99.5% | [4]; [7] 99% | [4]; [8] 100% | [4]; at 50.0 µM 99.2% | [5]; [7] 100% | [5]; [8] 99% | [5]; at 50.0 µM 99.2% | [6]; [7] 100% | [6]; [8] 99% | [6]; at 50.0 µM 99.5%

C=CCOc1ccc2c(c1)CC=C1[C@@H]2CC[C@]2(C)C(=N\O)/C(=N/O)C[C@@H]12
active: [1]; [8] 95% | [1]; at 50.0 µM 98.8% | [2]; [8] 99% | [2]; at 50.0 µM 99.1% | [3]; [8] 99% | [3]; at 50.0 µM 99% | [4]; [8] 99% | [4]; at 50.0 µM 98.1% | [5]; [8] 99% | [5]; at 50.0 µM 98.8% | [6]; [8] 99% | [6]; at 50.0 µM 99%
inactive: [1]; [7] 10% | [2]; [7] -7% | [3]; [7] -9% | [4]; [7] -2% | [5]; [7] 1% | [6]; [7] 45%

CC(C)(C)CC(C)(C)c1ccc(O)c(O)c1
active: [1]; [7] 96% | [1]; [8] 99% | [1]; at 50.0 µM 93.3% | [2]; [7] 100% | [2]; [8] 99% | [2]; at 50.0 µM 94.2% | [3]; [7] 98% | [3]; [8] 99% | [3]; at 50.0 µM 94.5% | [4]; [8] 99% | [4]; at 50.0 µM 92.3% | [5]; [7] 86% | [5]; [8] 98% | [5]; at 50.0 µM 93.3% | [6]; [7] 100% | [6]; [8] 99% | [6]; at 50.0 µM 93.2%
inactive: [4]; [7] 55%

COc1ccc(CC[N+]2(C)COc3cc4oc(=O)cc(C)c4cc3C2)cc1OC (stereo not given)
inactive: [1]; [7] 5% | [1]; [8] 9% | [1]; at 50.0 µM -42.5% | [2]; [7] 0% | [2]; [8] -14% | [2]; at 50.0 µM -33.5% | [3]; [7] 0% | [3]; [8] -6% | [3]; at 50.0 µM -27.9% | [4]; [7] -21% | [4]; [8] 9% | [4]; at 50.0 µM 34.6% | [5]; [7] -8% | [5]; [8] 0% | [5]; at 50.0 µM -20.9% | [6]; [7] 9% | [6]; [8] 7% | [6]; at 50.0 µM -32.5%

FC(F)(F)c1[nH]nc(-c2cc3ccccc3o2)c1N=NN1CCOCC1
active: [1]; [7] 99% | [1]; [8] 99% | [1]; at 50.0 µM 99.2% | [2]; [7] 100% | [2]; [8] 99% | [2]; at 50.0 µM 99.5% | [3]; [7] 100% | [3]; [8] 99% | [3]; at 50.0 µM 99.5% | [4]; [7] 99% | [4]; [8] 99% | [4]; at 50.0 µM 99.6% | [5]; [7] 100% | [5]; [8] 99% | [5]; at 50.0 µM 99.5% | [6]; [7] 100% | [6]; [8] 99% | [6]; at 50.0 µM 99.5%

CC(=O)c1cc(-c2ccccc2)nc2ccccc12
inactive: [1]; [7] -5% | [1]; [8] 38% | [2]; [7] -29% | [3]; [7] 12% | [4]; [7] -25% | [4]; [8] 35% | [5]; [7] -28% | [6]; [7] 4%
active: [1]; at 50.0 µM 89.2% | [2]; [8] 84% | [2]; at 50.0 µM 94.1% | [3]; [8] 80% | [3]; at 50.0 µM 98.2% | [4]; at 50.0 µM 74.5% | [5]; [8] 87% | [5]; at 50.0 µM 87% | [6]; [8] 88% | [6]; at 50.0 µM 97.1%

c1ccc(-c2cnc3nc4ccccc4nc3n2)cc1
active: [1]; [8] 89% | [1]; at 50.0 µM 94.9% | [2]; [8] 76% | [3]; [8] 73% | [3]; at 50.0 µM 95.8% | [5]; [8] 77% | [5]; at 50.0 µM 92% | [6]; [8] 93% | [6]; at 50.0 µM 89.5%
inactive: [1]; [7] -7% | [2]; [7] 4% | [2]; at 50.0 µM 50.6% | [3]; [7] 12% | [4]; [7] -11% | [4]; [8] 3% | [4]; at 50.0 µM 36.5% | [5]; [7] 16% | [6]; [7] 7%

CC(SCc1ccccc1)C(=O)O (stereo not given)
inactive: [1]; [7] -10% | [1]; [8] 10% | [1]; at 50.0 µM -9.25% | [2]; [7] 3% | [2]; [8] 7% | [2]; at 50.0 µM -29.8% | [3]; [7] -6% | [3]; [8] 3% | [3]; at 50.0 µM -35.9% | [4]; [7] 9% | [4]; [8] -1% | [5]; [7] -21% | [5]; [8] -2% | [5]; at 50.0 µM -18.6% | [6]; [7] -2% | [6]; [8] 44% | [6]; at 50.0 µM -44.5%
active: [4]; at 50.0 µM 73%

O=C(CC1(O)C(=O)Nc2c(Cl)cc(Cl)cc21)c1ccc(Cl)cc1 (stereo not given)
inactive: [1]; [7] 0% | [2]; [7] -1% | [3]; [7] 3% | [4]; [7] -3% | [5]; [7] -3% | [6]; [7] -1%
active: [1]; [8] 87% | [1]; at 50.0 µM 85% | [2]; [8] 91% | [2]; at 50.0 µM 70.3% | [3]; [8] 98% | [3]; at 50.0 µM 81% | [4]; [8] 96% | [4]; at 50.0 µM 82.5% | [5]; [8] 93% | [5]; at 50.0 µM 71.5% | [6]; [8] 97% | [6]; at 50.0 µM 93.8%
